Assay outcomes as filed in PubChem BioAssay.
Most compounds without a hit are left out; they make up all but 6% or so of the library.
Tau fluor cs: counter-screen for tau fibril formation inhibitors; tau K18 P301L Alexa594 fluorescence, heparin fibrillization; Potency, µM (series often up to 57.7 µM), for the others: at the highest dose activity change, negative = decrease; 0.93% of 280,000 active; AID 1463; further: nearly all actives have a fitted effect of over 55% in size
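Human tau K18 P301L (15 uM unlabeled, 0.24 uM Alexa 594-labeled) in 100 mM sodium acetate pH 7 with 20 uM heparin, 6 hr at 37 C. ThT 30 uM added, 1 hr ambient; Alexa 594 FP and total fluorescence read at 555/632 nm.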
Tau ThT inhib: inhibitors of human tau fibril formation, thioflavin T binding; recombinant tau K18 P301L (four-repeat tau fragment), heparin-induced fibrillization, ThT fluorescence; Potency, µM (titrated, usually from 57.4 µM), without a hit: at the top dose activity, negative = inhibition, most hits filed as inhibitors; 2.1% of 270,000 active; further: nearly all actives have a fitted effect of over 55% in size
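Heparin-induced fibrillization of the P301L-mutant K18 repeat-domain fragment of human tau was followed by ThT binding in quantitative high-throughput format.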
VDR inh: vitamin D3 receptor (human) inhibition; 0.93% of 400,000 active; Potency, µM, for inactives: max response, negative = inhibition, most hits filed as inhibitors; AID 504847; P11473; VDR-SRC2-3 peptide fluorescence polarization, 2 h
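Inhibition of the VDR/SRC2-3 peptide interaction is quantified by fluorescence polarization. Compounds (23 nl, pintool) incubate with the reagents for 2 hours at ambient room temperature.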
PLK1 PBD block: inhibitors of human PLK1 polo-box domain binding | Plk1 PBD binding of FITC phosphopeptide, fluorescence polarization | Potency, µM, inactives show max response, negative = inhibition, most hits filed as inhibitors | 2.8% of 360,000 active | AID 720504; further: series mostly up to about 57 µM; nearly all actives have a fitted effect of over 65% in size
Target sequence (P53350 whole entry, looked up, the tested form may be a part): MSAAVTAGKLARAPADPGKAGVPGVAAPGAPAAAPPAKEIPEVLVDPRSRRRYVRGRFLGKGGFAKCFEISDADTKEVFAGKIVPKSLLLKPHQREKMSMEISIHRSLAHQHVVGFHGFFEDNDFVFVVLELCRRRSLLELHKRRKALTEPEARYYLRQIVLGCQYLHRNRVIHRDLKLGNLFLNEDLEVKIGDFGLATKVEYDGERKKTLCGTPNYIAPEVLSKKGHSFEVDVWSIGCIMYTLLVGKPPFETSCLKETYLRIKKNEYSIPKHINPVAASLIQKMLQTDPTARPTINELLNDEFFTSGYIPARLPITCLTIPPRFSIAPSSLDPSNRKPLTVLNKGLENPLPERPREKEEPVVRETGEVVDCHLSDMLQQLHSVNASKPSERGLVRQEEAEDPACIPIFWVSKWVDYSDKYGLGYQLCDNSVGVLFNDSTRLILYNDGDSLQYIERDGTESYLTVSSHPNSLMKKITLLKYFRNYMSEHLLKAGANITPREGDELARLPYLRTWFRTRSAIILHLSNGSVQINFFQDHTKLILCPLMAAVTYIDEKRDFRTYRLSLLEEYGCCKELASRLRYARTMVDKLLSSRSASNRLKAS
Sfp PPTase inh: Sfp phosphopantetheinyl transferase inhibition. Potency, µM, inactives show largest response in the series, negative = inhibition, actives largely listed as inhibitors. 3.5% of 310,000 active. Biochemical Sfp PPTase activity, qHTS;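 further: the enzyme is Sfp with the accession as filed and its product quenches rhodamine fluorescence; 0% = enzyme reaction without inhibitor and -100% = no enzyme wells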
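After 15 min at room temperature with compound, 15 nM Sfp received 5 uM rhodamine-CoA plus 12.5 uM BHQ-2-ybbR (50 mM Hepes pH 7.6, 10 mM MgCl2). Rate came from the fluorescence difference over 30 min, ex 525/em 598 nm.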
Tau fibril FP: blocks human tau fibril formation measured by polarization | K18 P301L tau heparin fibrillization, Alexa594 FP, 6 h | Potency, µM (doses to about 57.7 µM), for inactives: at the highest dose activity, negative = inhibition, most hits filed as inhibitors | 0.39% of 280,000 active | AID 1468; further: nearly all actives have a fitted effect of over 55% in size
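Read-out: fluorescence polarization of Alexa 594-labeled tau (0.24 uM), 555 nm excitation, 632 nm emission. Mixtures held 15 uM unlabeled K18 P301L, compound and 20 uM heparin, pH 7 acetate buffer, incubated 6 hr at 37 C.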
An asterisk follows results filed as active; ! = not confirmed by another sample; [ ] = remark or other dose. The call rests on the fitted dose curve; in most records, active means well fitted curve in the direction sought with a large enough effect; inconclusive means small, poorly fitted or top-dose-only effect, or another doubt; inactive means no such curve, though single readings can be large; an effect the other way counts as inactive or inconclusive. Unless noted, on the % scale 0 is the no-effect control and ±100 the full control effect; potency means the concentration at half of the fitted maximal effect.

CCn1c(O)c(C(c2ccccn2)c2c(O)n(CC)c(=S)[nH]c2=O)c(=O)[nH]c1=S was read as Tau fluor cs -18%, Tau ThT inhib inconclusive, VDR inh -8%, PLK1 PBD block -6%, Sfp PPTase inh 50µM* and Tau fibril FP inconclusive.
C=CCN1C(=O)/C(=C/c2ccc3c(c2)CCCN3CCC)C(=O)NC1=S was read as Tau fluor cs -20%, Tau ThT inhib inconclusive, VDR inh inconclusive, PLK1 PBD block -73%, Sfp PPTase inh 25µM* and Tau fibril FP inconclusive.
Screening CC(C)N(CC[C@@](C(N)=O)(c1ccccc1)c1ccccn1)C(C)C returned VDR inh 1% and Sfp PPTase inh 11%.
Screening CC1Oc2cc3c(-c4c(O)cc(O)c5c(O)c6c(cc45)OC(C)C(C)C6=O)c(O)cc(O)c3c(O)c2C(=O)C1C (stereo not drawn) returned Tau fluor cs 13µM*[quencher], Tau ThT inhib 13µM*, VDR inh 79µM*, PLK1 PBD block 27µM*, Sfp PPTase inh 15% and Tau fibril FP inconclusive.
Screening CCOC(=O)Cn1cc(C=C2C(=O)N(C)C(=O)N(C)C2=O)c2ccccc21 returned VDR inh -3%, PLK1 PBD block inconclusive and Sfp PPTase inh -12%.
`CN(C)S(=O)(=O)c1cc(NC(=O)COC(=O)Cc2ccccc2)ccc1Cl` gave Tau fluor cs 2%, Tau ThT inhib 6%, VDR inh inconclusive, PLK1 PBD block 30µM*, Sfp PPTase inh 6% and Tau fibril FP 6%.
`CC1OC(OC2C(O)CC(OC3C(O)CC(OC4CCC5(C)C(CCC6C5CCC5(C)C(C7=CC(=O)OC7)CCC65O)C4)OC3C)OC2C)CC(O)C1O` (stereo not drawn) gave Tau fluor cs 4%, Tau ThT inhib -22%, VDR inh 10%, Sfp PPTase inh 24% and Tau fibril FP 11%.
For O=C(N=Nc1c(O)[nH]c(=O)[nH]c1=O)C1COc2cc3ccccc3cc2O1 (stereo not drawn) the results were Tau fluor cs -11%, Tau ThT inhib inconclusive, VDR inh inconclusive, PLK1 PBD block inconclusive, Sfp PPTase inh 56µM* and Tau fibril FP inconclusive.
COc1ccc(CN2C(=O)CC(=O)NC2=O)cc1 was read as Tau fluor cs -14%, Tau ThT inhib 25µM*, VDR inh -22%, PLK1 PBD block -17%, Sfp PPTase inh -4% and Tau fibril FP inconclusive.
Screening C=CCN1C(=O)NC(=O)/C(=C/C=C/c2ccccc2)C1=O returned Tau fluor cs -20%, Tau ThT inhib 28µM*, VDR inh inconclusive, PLK1 PBD block inconclusive, Sfp PPTase inh 28µM* and Tau fibril FP inconclusive.
COC(=O)[C@H]1C[C@H]2CC[C@H](O)C[C@H]2N1CC1CC1 was read as Tau fluor cs -4%, Tau ThT inhib -1%, Sfp PPTase inh 12% and Tau fibril FP -1%.
S=C(NCCc1ccccc1)NCCc1cnc[nH]1 was read as VDR inh 0%, PLK1 PBD block -5% and Sfp PPTase inh inconclusive.
`CC(C)(C)c1o[nH]c(=O)c1CC(N)C(=O)O` (stereo not drawn) gave Tau fluor cs -4%, Tau ThT inhib -7%, VDR inh -3%, PLK1 PBD block -9% and Tau fibril FP 4%.
For CCOC(=O)c1c(-n2c(C)cc(/C=C3\C(=O)NC(=O)N(C)C3=O)c2C)sc2c1CCCC2 the results were Tau fluor cs -22%, Tau ThT inhib inconclusive, VDR inh inconclusive, PLK1 PBD block 2.7µM*, Sfp PPTase inh inconclusive and Tau fibril FP -7%.
`COc1ccc(N2C(=O)CC(=O)NC2=O)cc1` gave Tau fluor cs -6%, Tau ThT inhib inconclusive, VDR inh 1%, PLK1 PBD block -10%, Sfp PPTase inh inconclusive and Tau fibril FP -9%.
`COc1ccc(OCc2nnc(SCC(=O)NCC3CCCO3)n2N)cc1` (stereo not drawn) gave VDR inh inconclusive and PLK1 PBD block 17µM*.
`Cc1ccc(OCC(=O)Nc2ccc(Cl)cc2C(=O)c2ccccc2)cc1C` gave Tau fluor cs 0%, Tau ThT inhib 3%, VDR inh -16% and Tau fibril FP -1%.
Screening CN1[C@H]2CC(=O)C[C@@H]1[C@@H](O)C2 returned VDR inh 0% and Sfp PPTase inh inconclusive.
CN1C(=O)C(=Cc2ccc(N3CCOCC3)o2)C(=O)N(C)C1=S was read as Tau fluor cs 0%, Tau ThT inhib inconclusive, VDR inh -8%, PLK1 PBD block 65%, Sfp PPTase inh 6% and Tau fibril FP 1%.
For CCC(C=C[C@@H]1OC(=O)C=C[C@H]1C)=C[C@H](C)CC=CC(C)=C[C@@H](C)C(=O)[C@@H](C)[C@H](O)[C@@H](C)CC(C)=CC(=O)O the results were Tau fluor cs -2%[2.34 µM], Tau ThT inhib 3%[2.31 µM], VDR inh 1.6µM*, Sfp PPTase inh 0.71µM* and Tau fibril FP 5%[2.34 µM].
Screening CCOc1ccc2nc(N3CCC(C(=O)Nc4ccc(Br)cc4F)CC3)sc2c1 returned Tau fluor cs -17%, Tau ThT inhib inconclusive, VDR inh -1% and Tau fibril FP 6%.
`CCC12CCCN3CCC4(c5ccc(OC)c(O)c5N(C(C)=O)C4CC1)C32` (stereo not drawn) gave Tau fluor cs -7%, Tau ThT inhib -1%, Sfp PPTase inh 12% and Tau fibril FP -3%.
For O=c1[nH]c(=O)n(C2CCCCC2)c(O)c1C1NCCc2ccccc21 (stereo not drawn) the results were Tau fluor cs inconclusive, Tau ThT inhib inconclusive, VDR inh inconclusive, PLK1 PBD block 0%, Sfp PPTase inh 35µM* and Tau fibril FP inconclusive.
For CC1(C)CC(=O)C(C2(O)C(=O)NC(=O)NC2=O)=C(O)C1 the results were Tau fluor cs -18%, Tau ThT inhib 6.3µM*, VDR inh 45µM*, PLK1 PBD block -10%, Sfp PPTase inh -17% and Tau fibril FP inconclusive.
For CCCCC/C=C\C/C=C\C/C=C\C/C=C\CCCC(=O)NCC(=O)O the results were Tau fluor cs -2%, Tau ThT inhib inconclusive, VDR inh 40µM*!, Sfp PPTase inh 79µM*! and Tau fibril FP 0%.
Screening Cc1c(C(=O)c2cccc3ccccc23)c2cccc3c2n1[C@@H](CN1CCOCC1)CO3 returned Tau fluor cs inconclusive, Tau ThT inhib -20%, VDR inh 11%, Sfp PPTase inh 7% and Tau fibril FP -11%.
`C=C1C(=O)OC2C1CCC(C)C1(O)C=CC(=O)C21C` (stereo not drawn) gave VDR inh -14% and PLK1 PBD block -7%.
Screening CCOc1ccc(C(=O)Nc2ccc3nc(SCCOc4ccccc4)sc3c2)cc1 returned Tau fluor cs -9%, Tau ThT inhib -12%, VDR inh 2% and Tau fibril FP inconclusive.
